Calls of active or inactive are those of the source. The calls were made as follows: active = hit-call score of the fitted dose curve at least 0.9, where 1 is the maximum; inactive = score below 0.9.
Key:
[1] = APR_HepG2_P-H2AX_72hr: Apredica 72-hour HepG2 Assay for H2AX Phosphorylation (AID 2282916); conditions: imaging, actives raise or lower the signal;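 also: phospho-histone H2A.x immunostain intensity per cell marking DNA damage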
Outline: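 Human hepatoma HepG2 cells are dosed across ten concentrations (0.39 to 200 uM, 0.5% v/v DMSO) and incubated 72 hr. Phospho-histone H2A.x is then detected by antibody staining alongside c-Jun and Hoechst, and quantified by automated fluorescence imaging.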

[2] = APR_HepG2_MitoMembPot_72hr: Apredica 72-hour HepG2 Assay for Mitochondrial Membrane Potential (AID 2282917); conditions: imaging, actives raise or lower the signal
Outline: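 HepG2 cells dosed 72 hr with compound at 0.39–200 uM in duplicate, 0.5% v/v DMSO final. Mitochondria stained with 250 nM MitoTracker Red CMXRos for 30 min before formaldehyde fixation, imaged by high-content fluorescence; bidirectional fit versus DMSO.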

[3] = APR_HepG2_MitoticArrest_72hr: Apredica 72-hour HepG2 Assay for Mitotic Arrest (AID 2282918); conditions: high-content imaging, actives raise or lower the signal
Outline: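 Read-out is phospho-histone H3 immunofluorescence with Hoechst nuclear segmentation, imaged at 20x. Human HepG2 liver cells received ten concentrations (0.39–200 uM, final DMSO 0.5% v/v) for 72 hr before fixation. Gain or loss of signal was fitted relative to DMSO.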

[4] = APR_HepG2_MicrotubuleCSK_72hr: Apredica 72-hour HepG2 Assay for Microtubule CSK Stabilty (AID 2282919); conditions: HepG2 microtubule cytoskeleton, high-content imaging, actives raise or lower the signal
Outline: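 HepG2, 72 hr cmpd exposure, 0.39–200 uM (10 pts, duplicate), 0.5% DMSO. 3.7% formaldehyde fix, 0.5% Triton perm, anti-alpha-tubulin/Cy5 plus Hoechst. HCS fluorescence intensity; bidirectional fit vs DMSO baseline; taxol as positive control.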

[5] = APR_HepG2_P-H2AX_24hr: Apredica 24-hour HepG2 Assay for H2AX Phosphorylation (AID 2282920); conditions: high-content imaging, actives raise or lower the signal
Outline: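 HepG2, 24 hr, cpd 0.39–200 uM (10 conc, duplicate), DMSO 0.5% v/v final. Fix 3.7% formaldehyde, Triton X-100 permeabilize, anti-phospho-H2A.x 1:200 + Hoechst 2 ug/mL. Imaged, bidirectional fit vs DMSO.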

[6] = APR_HepG2_StressKinase_72hr: Apredica 72-hour HepG2 Assay for Stress Kinase (AID 2282921); conditions: HepG2 stress kinase (phospho-c-Jun) imaging, actives raise or lower the signal
Outline: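 After a 72 h compound treatment spanning 0.39 to 200 uM, formaldehyde-fixed cells are labelled for phosphorylated c-Jun and nuclei, imaged by automated fluorescence microscopy, and activity is fitted in both directions relative to DMSO controls.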

[7] = APR_HepG2_StressKinase_24hr: Apredica 24-hour HepG2 Assay for Stress Kinase (AID 2282922); conditions: HepG2 stress kinase (phospho-c-Jun) imaging, actives raise or lower the signal
Outline: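 Read-out: phospho-c-Jun immunofluorescence (Cy3 secondary) quantified by high-content imaging at 20x, nuclei defined by Hoechst 33342. Human HepG2 liver cells dosed 24 hr, 0.39–200 uM, DMSO 0.5% v/v; gain or loss of signal fitted relative to DMSO.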

[8] = APR_HepG2_p53Act_72hr: Apredica 72-hour HepG2 Assay for p53 Activation (AID 2282923); conditions: high-content imaging, actives raise or lower the signal;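 also: average cellular p53 protein immunofluorescence intensity in HepG2 cells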
Outline: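 Imaging-based endpoint: after 72 hr compound exposure (up to 200 uM, 0.5% DMSO), fixed and permeabilized monolayers were labelled with anti-p53 antibody and imaged; signal change in either direction was fitted relative to DMSO controls.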

[9] = APR_HepG2_MitoMass_72hr: Apredica 72-hour HepG2 Assay for Mitochondrial Mass (AID 2282924); conditions: high-content imaging, actives raise or lower the signal;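 also: MitoTracker Red CMXRos stain intensity per cell imaged as mitochondrial mass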
Outline: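 Read-out: MitoTracker Red fluorescence intensity from automated imaging (20x, six fields per well) in human HepG2 liver cells. Dosing ran 72 hr, 0.39–200 uM, 0.5% DMSO; bidirectional curve fitting versus DMSO baseline.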

[10] = APR_HepG2_NuclearSize_72hr: Apredica 72-hour HepG2 Assay for Nuclear Size (AID 2282925); conditions: high-content imaging, actives raise or lower the signal
Outline: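 Read-out: nuclear diameter from Hoechst 33342 images (ArrayScan, 20x, six fields/well), via cell-cycle image analysis. HepG2 were dosed 0.39–200 uM for 72 hr in 0.5% DMSO. Bidirectional fit relative to DMSO.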

[11] = ATG_CRE_CIS: Attagene CIS-FACTORIAL HepG2 Assay for human cAMP Responsive Element (CRE) binding protein 3 (AID 2282926); conditions: HepG2 CRE cis-reporter, Attagene multiplexed mRNA; actives raise or lower the signal
Outline: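 Assay format: transient reporter transfection of HepG2, 24 h treatment, total RNA isolation with DNase I step. Reporter abundance read by fluorescence after PCR and capillary separation; DMSO-normalised gain or loss fitting.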

[12] = molecular target: CCAAT/enhancer-binding protein beta (Homo sapiens) (UniProt P17676); test: ATG_C_EBP_CIS: Attagene CIS-FACTORIAL HepG2 Assay for human CCAAT/Enhancer Binding Protein (C/EBP) beta (AID 2282927); conditions: HepG2 Attagene cis-factorial transcription factor reporter; actives raise or lower the signal
CCAAT/enhancer-binding protein beta (Homo sapiens), sequence (P17676 whole entry, looked up): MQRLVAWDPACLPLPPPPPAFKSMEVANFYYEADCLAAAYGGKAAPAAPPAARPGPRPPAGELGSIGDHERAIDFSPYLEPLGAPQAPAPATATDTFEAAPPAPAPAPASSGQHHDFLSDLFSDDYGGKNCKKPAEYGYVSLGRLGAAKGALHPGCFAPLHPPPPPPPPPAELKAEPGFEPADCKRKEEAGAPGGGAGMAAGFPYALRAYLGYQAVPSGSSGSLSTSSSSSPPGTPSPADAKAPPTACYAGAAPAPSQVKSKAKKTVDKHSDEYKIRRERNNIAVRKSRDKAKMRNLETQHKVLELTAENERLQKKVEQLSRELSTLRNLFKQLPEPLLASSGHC
Outline: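 Transiently transfected HepG2 (MRTU library, endogenous TF-driven promoters); 24 h dosing; total RNA → oligo(dT) RT → PCR → 6-FAM primer extension → HpaI digest → CE; fit bidirectionally vs DMSO.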

[13] = ATG_CMV_CIS: Attagene CIS-FACTORIAL HepG2 Assay for human CMV (Internal Marker) (AID 2282928); conditions: HepG2 CMV promoter reporter, transcription factor profiling; actives raise or lower the signal;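 also: endpoint acts as a background internal control marker rather than a target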
Outline: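 Fluorescence intensity of RT-PCR-derived reporter fragments, resolved by capillary electrophoresis, gives the signal. HepG2 liver cells bearing transfected cis-element reporters were treated 24 h; activity in either direction was fit relative to DMSO-treated controls.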

[14] = ATG_DR4_LXR_CIS: Attagene CIS-FACTORIAL HepG2 Assay for human Liver X Receptor (LXR), DR4 submotif (AID 2282929); conditions: HepG2 Attagene DR4 cis-reporter, mRNA transcription; actives raise or lower the signal
Outline: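 Measures endogenous transcription factor activity via a DR4-driven reporter transcript in human HepG2 cells. Compounds incubated 24 h; mRNA quantified by RT-PCR and capillary electrophoresis, analysed as gain or loss of signal versus DMSO.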

[15] = molecular target: Aryl hydrocarbon receptor (Homo sapiens) (UniProt P35869); test: ATG_Ahr_CIS: Attagene CIS-FACTORIAL HepG2 Assay for human Aryl Hydrocarbon Receptor (Ahr) (AID 2282930); conditions: HepG2 AhR cis-factorial reporter transcription; actives raise or lower the signal
Aryl hydrocarbon receptor (Homo sapiens), sequence (P35869 whole entry, looked up): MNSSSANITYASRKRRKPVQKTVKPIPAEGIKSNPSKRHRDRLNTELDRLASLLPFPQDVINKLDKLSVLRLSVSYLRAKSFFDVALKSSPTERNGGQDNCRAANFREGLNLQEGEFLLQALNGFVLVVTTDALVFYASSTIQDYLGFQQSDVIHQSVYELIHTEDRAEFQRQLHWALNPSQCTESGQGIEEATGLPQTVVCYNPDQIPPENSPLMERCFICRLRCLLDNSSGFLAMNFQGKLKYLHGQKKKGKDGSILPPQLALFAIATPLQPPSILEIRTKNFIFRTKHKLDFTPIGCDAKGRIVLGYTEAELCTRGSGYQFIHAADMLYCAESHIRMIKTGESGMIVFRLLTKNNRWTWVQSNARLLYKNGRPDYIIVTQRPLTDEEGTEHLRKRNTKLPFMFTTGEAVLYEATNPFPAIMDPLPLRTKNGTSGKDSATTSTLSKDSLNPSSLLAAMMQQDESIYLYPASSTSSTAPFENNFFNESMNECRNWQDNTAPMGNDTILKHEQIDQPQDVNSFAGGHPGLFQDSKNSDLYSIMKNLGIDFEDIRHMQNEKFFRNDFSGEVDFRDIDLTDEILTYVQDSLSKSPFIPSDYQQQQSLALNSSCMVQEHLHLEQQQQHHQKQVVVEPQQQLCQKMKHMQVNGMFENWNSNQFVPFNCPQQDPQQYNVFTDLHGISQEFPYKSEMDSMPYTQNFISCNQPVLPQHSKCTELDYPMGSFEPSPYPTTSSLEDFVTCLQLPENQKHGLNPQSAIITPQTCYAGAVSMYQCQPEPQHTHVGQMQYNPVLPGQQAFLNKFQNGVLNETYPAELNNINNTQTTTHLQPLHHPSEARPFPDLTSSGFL
Outline: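 Read-out: reporter mRNA quantified by RT-PCR with fluorescent primer extension and capillary electrophoresis. Human HepG2 liver cells carried transfected cis-promoter reporter units and were exposed to chemical for 24 h; gain or loss fitted relative to DMSO.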

[16] = ATG_AP_1_CIS: Attagene CIS-FACTORIAL HepG2 Assay for human Activator Protein 1 (AP-1) (AID 2282931); conditions: HepG2 Attagene cis-factorial AP-1 reporter mRNA; actives raise or lower the signal
Outline: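 Bidirectional concentration-response fitting against DMSO controls. Underlying signal: reporter mRNA from cis-promoter constructs in transiently transfected HepG2, measured after 24 h by RT-PCR and capillary electrophoresis.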

[17] = ATG_BRE_CIS: Attagene CIS-FACTORIAL HepG2 Assay for human Bone Morphogenetic Protein (BMP) Response Element (BRE) (AID 2282933); conditions: HepG2 BMP response element reporter, Attagene transcription factor profiling; actives raise or lower the signal
Outline: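 Endogenous transcription factor activity at a BMP response element was monitored in transfected HepG2 cells 24 h after dosing. Fluorescent RT-PCR products were resolved by capillary electrophoresis, and activity was fitted in both directions versus DMSO.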

[18] = molecular target: Retinoic acid receptor alpha (Homo sapiens) (UniProt P10276); test: ATG_DR5_RAR_CIS: Attagene CIS-FACTORIAL HepG2 Assay for human Retinoic Acid Receptor Alpha (RARE), DR5 submotif (AID 2282934); conditions: HepG2 Attagene cis-factorial RARE DR5 reporter, mRNA; actives raise or lower the signal;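 as to AC50: reporter responds to endogenous RAR alpha beta and gamma in HepG2 not RARA alone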
Retinoic acid receptor alpha (Homo sapiens), sequence (P10276 whole entry, looked up): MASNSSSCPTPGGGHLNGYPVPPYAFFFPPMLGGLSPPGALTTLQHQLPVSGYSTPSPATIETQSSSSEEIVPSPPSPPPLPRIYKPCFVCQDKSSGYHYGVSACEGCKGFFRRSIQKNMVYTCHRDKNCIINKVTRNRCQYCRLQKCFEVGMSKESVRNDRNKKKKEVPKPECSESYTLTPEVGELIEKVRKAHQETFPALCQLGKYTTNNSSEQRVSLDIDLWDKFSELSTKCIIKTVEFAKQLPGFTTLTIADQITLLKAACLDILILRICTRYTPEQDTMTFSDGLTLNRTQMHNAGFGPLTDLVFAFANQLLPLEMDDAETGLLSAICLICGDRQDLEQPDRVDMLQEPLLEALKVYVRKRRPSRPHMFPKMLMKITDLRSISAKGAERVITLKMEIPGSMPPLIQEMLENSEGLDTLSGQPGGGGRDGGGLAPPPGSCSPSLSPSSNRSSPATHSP
Outline: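 Read-out: DR5-driven reporter transcript measured by RT-PCR, 6-FAM primer extension, HpaI digest and capillary electrophoresis. Human HepG2 liver cells carry transiently transfected cis-element reporter constructs; dosing lasts 24 h. Gain or loss of signal fitted against DMSO baseline.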

[19] = molecular target: Transcription factor E2F1 (Homo sapiens) (UniProt Q01094); test: ATG_E2F_CIS: Attagene CIS-FACTORIAL HepG2 Assay for human E2F Transcription Factor 1 (AID 2282935); conditions: HepG2 Attagene cis-reporter, E2F reporter RNA transcripts; actives raise or lower the signal
Transcription factor E2F1 (Homo sapiens), sequence (Q01094 whole entry, looked up): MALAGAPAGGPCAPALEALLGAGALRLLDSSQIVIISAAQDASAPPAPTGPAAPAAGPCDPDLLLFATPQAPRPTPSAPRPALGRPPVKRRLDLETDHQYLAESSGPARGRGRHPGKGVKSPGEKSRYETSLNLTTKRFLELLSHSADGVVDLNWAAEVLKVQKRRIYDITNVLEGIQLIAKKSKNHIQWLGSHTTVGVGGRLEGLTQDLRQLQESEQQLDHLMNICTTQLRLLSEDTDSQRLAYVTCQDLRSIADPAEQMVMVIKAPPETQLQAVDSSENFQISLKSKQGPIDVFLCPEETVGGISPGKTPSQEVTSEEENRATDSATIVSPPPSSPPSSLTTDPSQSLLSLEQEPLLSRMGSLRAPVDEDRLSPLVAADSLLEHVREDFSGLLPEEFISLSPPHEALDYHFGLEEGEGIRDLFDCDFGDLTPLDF
Outline: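 Liver-derived HepG2 cells expressing transfected promoter-driven reporter units received test chemical for 24 hours. Signal gains or losses were fitted bidirectionally against DMSO.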

[20] = ATG_AP_2_CIS: Attagene CIS-FACTORIAL HepG2 Assay for human Activator Protein 2 (AP-2) (AID 2282932); conditions: HepG2 AP-2 cis-reporter, Attagene transcription factor profiling; actives raise or lower the signal
Outline: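 Liver-derived HepG2 line, cis-reporter system measuring endogenous factors; 24 h dosing; reporter mRNA detected by fluorescent RT-PCR and capillary electrophoresis.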

Measured: AC50

C#CCC1=C(C)C(OC(=O)C2C(C=C(C)C)C2(C)C)CC1=O (stereo not given)
active: [11] 27.1 µM | [12] 21.7 µM | [14] 50 µM | [15] 78.6 µM | [16] 37.1 µM | [17] 9.01 µM | [18] 9.92 µM
not listed: [20]
inactive: all other assays above

C[Si](Cn1cncn1)(c1ccc(F)cc1)c1ccc(F)cc1
active: [14] 48.7 µM | [16] 50 µM | [17] 39.1 µM
not listed: [18]
inactive: all other assays above

CC(C1CC1)C(O)(Cn1cncn1)c1ccc(Cl)cc1 (stereo not given)
active: [14] 11.3 µM
not listed: [7]
inactive: all other assays above

CCOP(=S)(OCC)Oc1cc(C)nc(C(C)C)n1
active: [13] 29.8 µM | [14] 50 µM | [15] 16.3 µM
not listed: [7] | [18]
inactive: all other assays above

From PubChem BioAssay (EPA / NIEHS)
